Experimental data: PubChem BioAssay AID2233 (The Scripps Research Institute Molecular Screening Center, 2010)
This is one part of the list. Calls of active or inactive are those of the source.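 How the source made its calls: active means mean inhibition across replicates above the hit cutoff set in the primary screen (cut at about 15% in these data); inactive means the rest.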

Molecular target: Acyl-protein thioesterase 1 (Homo sapiens) (UniProt O75608)
Assay: inhibition of human lysophospholipase 1 – biochemical, fluorescence polarization, FP-Rh probe ABPP, counter-screen for PME1 inhibitor project, confirmation (AID 2233);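 further: loss of FP-Rh probe labeling of LYPLA1 seen as lower polarization; 0% = LYPLA1 with DMSO and 100% = wells lacking LYPLA1 enzyme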
Settings: recombinant LYPLA1, FP-Rh probe fluorescence polarization; at 5.9 µM; hits give high values

Chain of Acyl-protein thioesterase 1 (Homo sapiens) (O75608 whole entry, looked up): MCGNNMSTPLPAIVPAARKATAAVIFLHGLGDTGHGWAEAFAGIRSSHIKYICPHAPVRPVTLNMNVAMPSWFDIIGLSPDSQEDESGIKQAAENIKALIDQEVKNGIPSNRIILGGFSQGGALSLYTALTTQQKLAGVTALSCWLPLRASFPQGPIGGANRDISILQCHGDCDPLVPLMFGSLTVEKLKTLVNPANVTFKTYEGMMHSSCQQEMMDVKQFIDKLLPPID

Structure (SMILES)	inhibition
C=CCNC(=O)c1sc(SC)cc1-c1ccc(Cl)cc1	23.5% (active)
COc1ccc(N2CC(C(=O)NCCN3C(=O)S/C(=C\c4cccnc4)C3=O)CC2=O)c(OC)c1 (stereo not given)	1.04% (inactive)
COc1cccc(NC(=O)N2CCCC2C(=O)NC2CCCCC2)c1 (stereo not given)	2.88% (inactive)
O=C(CCn1c(SCC(=O)c2ccccc2)nc2ccccc2c1=O)NCc1ccc(F)cc1	-4.57% (inactive)
CCN1C(=O)/C(=C2/Sc3ccccc3N2CCCS(=O)(=O)O)SC1=S	9.65% (inactive)
O=C(COc1ccc(Cl)cc1)N1CCN(c2cccc(C(F)(F)F)c2)CC1	31.6% (active)
Cc1ccc(N2CCN(C3=NC(=O)/C(=C\c4cccs4)S3)CC2)cc1	37% (active)
O=C(CN1CCN(c2cccc(Cl)c2)CC1)Nc1ccc(S(=O)(=O)N2CCOCC2)cc1	23.3% (active)
O=C(c1ccc(-c2ccccc2)cc1)C1CCCN(C(=O)c2cncs2)C1 (stereo not given)	30.7% (active)
COCCOC(=O)c1sc(=S)n(CCOC)c1N	13.4% (inactive)
CCOc1ccccc1N1CCN(C(=O)c2ccc3[nH]c(C)c(C)c3c2)CC1	29.3% (active)
CSc1c(SCc2ccccc2)cnn(Cc2ccccc2)c1=O	2.84% (inactive)
CCOc1ccc(C(=O)NC(=S)Nc2ccc(N3CCOCC3)c(Cl)c2)cc1[N+](=O)[O-]	24.6% (active)
CCC(=C/c1sc2ccc3ccccc3c2[n+]1C)/C=C1\Sc2ccc3ccccc3c2N1C	78.8% (active)
O=c1[nH]n(-c2ccc([N+](=O)[O-])cc2)c(=O)c2ccccc12	17.7% (active)
